Measured values: PubChem BioAssay (NCATS)
Several values for one entry are separate records, joined by “and”; a condition that tells them apart may be missing. Equal values may be shown once. Records with an inconclusive call do not appear. This is one part of the list. A call without a number means that no potency is given here. Activity calls are given as the source filed them. Unless noted, the call rests on the fitted dose curve; in most records, active means well fitted curve in the direction sought with a large enough effect in the repeat runs; inconclusive means weak or mixed curves; inactive means no such curve, though single readings can be large; an effect the other way counts as inactive or inconclusive.

Legend:
[1] = qHTS assay for small molecule agonists of the antioxidant response element (ARE) signaling pathway measured by Nrf2-dependant transcriptional activity (AID 720636); conditions: ARE-luc HepG2, Nrf2 luciferase reporter, 16 h; series mostly up to 92.4 µM;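 further: HepG2 cells with an ARE-driven luciferase reporter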
In short: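 Cells: ARE-luc HepG2 with Nrf2-responsive luciferase. Medium contained 1% dialyzed FBS. Compound exposure lasted 16 hr at 37 C and 5% CO2, followed by ONE-Glo luciferase detection.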

[2] = qHTS assay for small molecule agonists of the antioxidant response element (ARE) signaling pathway measured by Nrf2-dependant transcriptional activity - cell viability counter screen (AID 720653); conditions: ARE-bla HepG2 viability, CellTiter-Glo ATP luminescence, 16 h; stronger effect = lower value
In short: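 ARE-bla HepG2 cells treated with compounds for 16 h at 37C; this counter screen measures viability as intracellular ATP by CellTiter-Glo luminescence after 30 min at room temperature.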

[3] = qHTS Assay for Identifying Gametocytocidal Compounds (AID 743244; active means well fitted curve in the direction sought with a large enough effect; an effect the other way counts as inactive or inconclusive;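 further: actives lower the fluorescent signal which means gametocytes are killed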); conditions: P. falciparum 3D7 stage III-V gametocytes, alamarBlue, 72 h; max response: stronger effect = lower value
In short: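 Viability read-out was resazurin reduction (alamarBlue, 24 h) measured at Ex 525/Em 598 nm. Beforehand, late-stage (III-V) 3D7 P. falciparum gametocytes at 20,000 cells/well were incubated with compound 72 h at 37C under 5% CO2.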

[4] = qHTS assay for cell viability of the p53RE-bla HCT-116 cell line (AID 743292; active means well fitted curve in the direction sought with a large enough effect; an effect the other way counts as inactive or inconclusive; further: nearly all actives have a fitted effect of over 55% in size); conditions: p53RE-bla HCT-116 viability, ATP luminescence, 16 h; series mostly up to 95 µM
In short: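 HCT-116 p53RE-bla cells seeded 4,000/well; 5 h at 37 C; compound (DMSO) added; 16 h at 37 C; CellTiter-Glo added, 30 min RT; luminescence read.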

[5] = qHTS assay for small molecule antagonists of the retinoid-related orphan receptor gamma (ROR-gamma) signaling pathway - cell viability counter screen (AID 720652); conditions: RORgamma reporter cell line viability counter screen; series mostly up to 92.2 µM;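 further: CHO reporter cells with doxycycline-induced ROR-gamma expression; compound exposure lasted 16 hr before ATP read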
In short: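 Steps: seed CHO cells bearing TET-inducible ROR and ROR response element-luciferase; rest 5 hr at 37 C; add compound, then doxycycline; incubate 16 hr; add CellTiter-Glo and read luminescence as ATP-based viability.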

[6] = qHTS profiling of the MIPE4 collection as inhibitors of Plasmodium falciparum (3D7) proliferation (AID 743344; call rule not given here); conditions: P. falciparum 3D7 in erythrocytes, SYBR Green DNA fluorescence, 72 h; at 9.64 µM (top of the series) unless noted
In short: (§1)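 Parasite DNA was quantified by SYBR Green I fluorescence (ex 485, em 535 nm) after overnight lysis in saponin/Triton buffer at room temperature. Cultures at 0.3% parasitemia and 2.5% hematocrit were first exposed to compound for 72 h at 37 C; signals were normalised to artemisinin (0.29 uM) and vehicle wells.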

[7] = biological target: DNA polymerase kappa (Homo sapiens) (UniProt Q9UBT6); assay: qHTS for Inhibitors of Polymerase Kappa: Confirmatory Assay for Cherry-picked Compounds (AID 720501; active means well fitted curve in the direction sought with a large enough effect; an effect the other way counts as inactive or inconclusive; further: potency means the concentration at half of the fitted maximal effect); conditions: purified Pol-kappa, fluorescent strand-displacement substrate
Sequence of DNA polymerase kappa (Homo sapiens) (Q9UBT6 whole entry, looked up): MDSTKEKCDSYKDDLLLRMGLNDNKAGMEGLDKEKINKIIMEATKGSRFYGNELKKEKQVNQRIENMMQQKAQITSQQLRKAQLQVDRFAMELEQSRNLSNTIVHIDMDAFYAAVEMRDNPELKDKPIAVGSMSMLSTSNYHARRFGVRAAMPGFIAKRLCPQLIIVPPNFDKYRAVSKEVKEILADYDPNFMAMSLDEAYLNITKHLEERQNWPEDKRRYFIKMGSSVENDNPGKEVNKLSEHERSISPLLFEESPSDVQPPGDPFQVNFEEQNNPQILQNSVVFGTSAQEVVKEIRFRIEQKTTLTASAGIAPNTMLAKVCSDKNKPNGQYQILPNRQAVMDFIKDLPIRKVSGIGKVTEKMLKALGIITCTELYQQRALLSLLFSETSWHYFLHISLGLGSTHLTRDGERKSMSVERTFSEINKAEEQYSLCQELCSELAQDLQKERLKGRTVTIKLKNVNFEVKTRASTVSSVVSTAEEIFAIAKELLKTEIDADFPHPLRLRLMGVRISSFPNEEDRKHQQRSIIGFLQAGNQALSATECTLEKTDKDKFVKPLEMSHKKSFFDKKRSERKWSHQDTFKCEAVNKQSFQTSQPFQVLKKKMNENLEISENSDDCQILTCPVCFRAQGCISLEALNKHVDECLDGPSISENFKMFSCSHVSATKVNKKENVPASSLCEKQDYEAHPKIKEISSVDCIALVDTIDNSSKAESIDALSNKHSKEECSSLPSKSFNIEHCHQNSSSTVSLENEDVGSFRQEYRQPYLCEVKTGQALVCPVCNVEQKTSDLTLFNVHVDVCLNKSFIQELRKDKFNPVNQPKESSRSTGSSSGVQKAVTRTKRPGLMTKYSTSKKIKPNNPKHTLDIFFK
In short: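 10 nM human Pol-kappa was preincubated with compound 15 min at room temperature, then 50 nM (final) primer/template substrate with TAMRA-labeled reporter strand and BHQ-2-labeled template added. Fluorescence (Ex 525, Em 598 nm) read at 0 and 10 min.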

[8] = qHTS profiling for inhibitors of Plasmodium falciparum (3D7) proliferation (AID 743322; call rule not given here;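 further: infected erythrocytes exposed to compound for 72 h before lysis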); conditions: P. falciparum 3D7 proliferation; at 28.7 µM (top of the series)
In short: as §1

[9] = qHTS profiling for inhibitors of Plasmodium falciparum (DD2) proliferation (AID 743323; call rule not given here); conditions: lower = more inhibition; at 28.7 µM (top of the series)
In short: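 1536-well qHTS; infected RBCs 0.3% parasitemia/2.5% Hct final; cpd 72 h 37 C 5% CO2; lysis buffer + SYBR Green I, o/n RT dark; FI 485/535; norm. to 0.29 uM artemisinin and DMSO, plate-stack corrected.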

[10] = qHTS profiling for inhibitors of Plasmodium falciparum (HB3) proliferation (AID 743324; active means well fitted curve in the direction sought with a large enough effect; an effect the other way counts as inactive or inconclusive); conditions: Plasmodium falciparum HB3 blood-stage proliferation; at 28.7 µM (top of the series)
In short: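 SYBR Green fluorescence (485 ex/535 em) of lysed cultures, incubated overnight at room temperature in the dark, quantifies parasite DNA. Infected erythrocytes at 0.3% parasitemia and 2.5% hematocrit were exposed 72 h; values normalized to DMSO and 0.29 uM artemisinin controls.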

## OC[C@@H](O)[C@@H](O)[C@H](O)[C@H](O)CO
[1]
  outcome: inactive
[2]
  max response: -1.54% (inactive)
[3]
  max response: 5.56% (inactive)
[4]
  outcome: inactive

## CN1C(=O)CC(c2ccccc2)C1=O (configuration not stated)
[3]
  max response: -11.3% (inactive)

## Cc1cccc(Nc2ccccc2C(=O)O)c1C
[1]
  outcome: inactive
[2]
  max response: -4.01% (inactive)
[3]
  max response: 4.7% (inactive)
[4]
  outcome: inactive

## Cc1cc(=O)[nH]c(=S)[nH]1
[1]
  outcome: inactive
[5]
  outcome: inactive
[2]
  max response: 1.24% (inactive)
[3]
  max response: 4.75% (inactive)
[4]
  outcome: inactive

## COc1ccccc1OCC(O)CO (configuration not stated)
[3]
  max response: 10.4% (inactive)

## Cc1c(C(=O)NCCO)[n+](=O)c2ccccc2n1[O-]
[1]
  outcome: inactive
[2]
  max response: -7.99% (inactive)
[3]
  max response: 6.22% (inactive)
[4]
  outcome: inactive

## COc1ccc(O)cc1
[1]
  outcome: inactive
[5]
  outcome: inactive
[2]
  max response: -1.63% (inactive)
[3]
  max response: -2.64% (inactive)
[4]
  outcome: inactive

## CC(=O)N1C[C@H](O)C[C@H]1C(=O)O
[3]
  max response: 11.8% (inactive)

## CCCCCOC(=O)Nc1nc(=O)n([C@@H]2O[C@H](C)[C@@H](O)[C@H]2O)cc1F
[3]
  max response: 5.02% (inactive)

## Cc1c(N(C)C)c(=O)n(-c2ccccc2)n1C
[1]
  outcome: inactive
[5]
  outcome: inactive
[2]
  max response: -0.437% (inactive) and -7.96% (inactive)
[3]
  max response: -4.29% (inactive)
[4]
  outcome: inactive

## Nc1ccc(S(=O)(=O)c2ccc(N)cc2)cc1
[1]
  outcome: inactive
[5]
  outcome: inactive
[2]
  max response: -3.28% (inactive) and -10.9% (inactive)
[3]
  max response: -3.88% (inactive)
[4]
  outcome: inactive
[6]
  parasite growth, % of DMSO control: 91.3%

## O=C(O)CCCCC1CCSS1 (configuration not stated)
[1]
  outcome: inactive
[2]
  max response: 10.3% (inactive) and -9.69% (inactive)
[3]
  max response: 3.67% (inactive)
[4]
  outcome: inactive

## O=C1C(c2[nH]c3ccccc3c2O)=Nc2ccccc21
[1]
  outcome: inactive
[5]
  outcome: inactive
[2]
  max response: -0.733% (inactive)
[4]
  outcome: inactive

## CCCCCCCCCCCCCCCCCCO
[1]
  outcome: inactive
[2]
  max response: 2.19% (inactive)
[3]
  max response: 4.31% (inactive)

## CCCCOC(=O)c1ccc(N)cc1
[5]
  outcome: inactive
[2]
  max response: -19.9% (inactive)
[3]
  max response: -1.98% (inactive)
[4]
  outcome: inactive

## CC(C)=CCC/C(C)=C/CO
[1]
  outcome: inactive
[2]
  max response: 4.56% (inactive)
[3]
  max response: 19.8% (inactive)
[4]
  outcome: inactive

## CC1CC(OC(=O)c2ccccc2O)CC(C)(C)C1 (configuration not stated)
[1]
  outcome: inactive
[5]
  outcome: inactive
[2]
  max response: 0.684% (inactive)
[3]
  max response: -1.2% (inactive)
[4]
  outcome: inactive

## FC(F)(F)C(Cl)Br (configuration not stated)
[1]
  outcome: inactive
[5]
  outcome: inactive
[2]
  max response: -1.89% (inactive)
[3]
  max response: -11.3% (inactive)
[4]
  outcome: inactive

## COC(=O)c1ccc(O)cc1
[2]
  max response: -3.37% (inactive)
[3]
  max response: -9.3% (inactive)
[4]
  outcome: inactive

## CC(=O)Nc1ccc(C(=O)O)cc1
[1]
  outcome: inactive
[5]
  outcome: inactive
[2]
  max response: -5.69% (inactive)
[3]
  max response: 7.86% (inactive)
[4]
  outcome: inactive

## CCCCCC(N)=O
[1]
  outcome: inactive
[5]
  outcome: inactive
[2]
  max response: -1.07% (inactive)
[3]
  max response: 2.77% (inactive)
[4]
  outcome: inactive

## CC(=O)Nc1ccccc1
[1]
  outcome: inactive
[5]
  outcome: inactive
[2]
  max response: -3.41% (inactive)
[3]
  max response: 9.51% (inactive)
[4]
  outcome: inactive

## CC[N+](CC)(CC(=O)Nc1c(C)cccc1C)Cc1ccccc1
[1]
  outcome: inactive
[2]
  max response: -0.181% (inactive)
[3]
  max response: 7.32% (inactive)
[4]
  outcome: inactive

## Cc1ccc(C(C)C)c(O)c1
[1]
  outcome: inactive
[2]
  max response: -4.59% (inactive)
[3]
  max response: 22.6% (inactive)
[4]
  outcome: inactive

## CC(=O)OCC(COC(C)=O)OC(C)=O
[1]
  outcome: inactive
[5]
  outcome: inactive
[2]
  max response: -0.23% (inactive) and 1.03% (inactive)
[3]
  max response: 41.8% (inactive)
[4]
  outcome: inactive

## CC(=O)NS(=O)(=O)c1ccc(N)cc1
[1]
  outcome: inactive
[5]
  outcome: inactive
[2]
  max response: -11.8% (inactive)
[3]
  max response: 2.53% (inactive)
[4]
  outcome: inactive

## CCCC(O)C(CC)CO (configuration not stated)
[1]
  outcome: inactive
[5]
  outcome: inactive
[2]
  max response: 0.4% (inactive)
[3]
  max response: 0.642% (inactive)
[4]
  outcome: inactive

## CCN(CC)C(=O)c1cccc(C)c1
[1]
  outcome: inactive
[5]
  outcome: inactive
[2]
  max response: -1.02% (inactive) and 2.48% (inactive)
[3]
  max response: 18.7% (inactive)
[4]
  outcome: inactive

## O=C(c1ccccc1)C(O)c1ccccc1 (configuration not stated)
[1]
  outcome: inactive
[5]
  outcome: inactive
[2]
  max response: -4.04% (inactive) and -7.26% (inactive)
[3]
  max response: 0.61% (inactive)
[4]
  outcome: inactive

## C=CCNC(N)=S
[1]
  outcome: inactive
[5]
  outcome: inactive
[2]
  max response: 0.701% (inactive)
[3]
  max response: 5.17% (inactive)
[4]
  outcome: inactive

## O=C(OOC(=O)c1ccccc1)c1ccccc1
[1]
  outcome: inactive
[2]
  max response: -11.2% (inactive)
[3]
  max response: -8.14% (inactive)
[4]
  outcome: inactive

## Cc1cc(O)cc(C)c1Cl
[1]
  outcome: inactive
[2]
  max response: 0.227% (inactive)
[3]
  max response: -2.6% (inactive)
[4]
  outcome: inactive

## COc1ccc(-c2cc(=O)c3c(O)cc(O[C@@H]4O[C@H](CO[C@@H]5O[C@@H](C)[C@H](O)[C@@H](O)[C@H]5O)[C@@H](O)[C@H](O)[C@H]4O)cc3o2)cc1O
[7]
  Potency: 18.9 µM (active)
[3]
  max response: -2.29% (inactive)

## Cc1cc(C)nc(NS(=O)(=O)c2ccc(N)cc2)n1
[1]
  outcome: inactive
[5]
  outcome: inactive
[2]
  max response: -4.69% (inactive) and 1.65% (inactive)
[3]
  max response: -2.99% (inactive)
[4]
  outcome: inactive

## O=C1c2cccc(O)c2C(=O)c2c(O)cccc21
[5]
  outcome: inactive
[3]
  max response: 2.37% (inactive)
[4]
  outcome: inactive

## CCCCCCCC(=O)OCC(COC(=O)CCCCCCC)OC(=O)CCCCCCC
[1]
  outcome: inactive
[5]
  outcome: inactive
[2]
  max response: 1.9% (inactive)
[3]
  max response: 1.43% (inactive)
[4]
  outcome: inactive

## CC(=O)Nc1cccc(O)c1
[1]
  outcome: inactive
[5]
  outcome: inactive
[2]
  max response: 3.22% (inactive)
[3]
  max response: 5.77% (inactive)
[4]
  outcome: inactive

## CCOc1ccccc1O[C@H](c1ccccc1)[C@H]1CNCCO1
[8]
  remaining parasite growth % (stronger effect = lower value): 89.6%
[9]
  activity, percent of control: 63.9%
[10]
  remaining proliferation (% of control), lower = more inhibition: 47.7%

## CCCCCCCCCCOc1cc2c(=O)c(C(=O)OCC)c[nH]c2cc1OCC
[8]
  remaining parasite growth % (stronger effect = lower value): 0.552%
[9]
  activity, percent of control: 2.1%
[6]
  parasite growth, % of DMSO control: 7.74% [at 28.5 µM]

## COc1ccc(NS(=O)(=O)c2ccc(N)cc2)nn1
[6]
  parasite growth, % of DMSO control: 103%
